From PubChem
In the library only some 20% were active in any assay of this set; here they are far more common.
Shiga inhibitor = inhibitors of Shiga toxin in Vero cells; Vero cells, Shiga toxin protein synthesis inhibition reporter; inhibition, % at 38.7 µM; hit rate 9.2% among 290,000; AID 2315; in the data active = inhibition mostly above about 28%, no sharp cut-off; inactive = mostly below about 43%; note: 0% is about no effect
HCMV inh = inhibitors of human cytomegalovirus; HFF cells, HCMV-luciferase reporter, 72 h; hits give low values; activity change, negative = inhibition, % at 57.5 µM; hit rate 4.5% among 410,000; in the data active = activity change below about -60%; inconclusive = no clear call, values can overlap the other calls; inactive = above about -39%; note: % is set by controls: 0 for no effect and ±100 for the full control effect
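After 16 h attachment at 37C, HFF cells received test compound and HCMV-luciferase (1 PFU/cell); reporter luminescence read 72 h later, data normalized against buffer-only and known inhibitor Salinomycin.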
Cycloheximide cs = counter-screen for Shiga toxin inhibitors: cycloheximide protein synthesis inhibition | cell reporter, cycloheximide protein synthesis inhibition counterscreen | max response, % | hit rate 12% among 300,000; in the data active = max response mostly above about 13%, no sharp cut-off; inactive = mostly below about 14%; note: read at 38.3 µM for the half of the compounds with a filed dose; 0% is about no effect
Pf growth 96h = P. falciparum growth inhibition at 96 hour, primary screen for plastid delayed-death inhibitors | P. falciparum luciferase reporter growth, 96 h | Potency, µM (titrated, usually from 28.7 µM), without a hit: top-dose activity change, negative = inhibition, actives largely listed as inhibitors | hit rate 6.9% among 320,000; note: potency is the fitted concentration of half-maximal effect; % is set by controls: 0 for no effect and ±100 for the full control effect
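Plates of compound plus infected erythrocytes (2% hematocrit, 0.05% parasitemia final) incubate 96 hours, 37 C, 5% CO2. Detection reagent added; reduced luminescence from the parasites' luciferase reporter flags inhibition.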
Pf growth 48h = inhibits P. falciparum growth in the first generation, 48 h. P. falciparum luciferase growth in erythrocytes, 48 h. Potency, µM (highest dose often 28.7 µM), for inactives: at the highest dose activity change, negative = inhibition, usual class: inhibitors. hit rate 5.9% among 310,000; note: potency is the fitted concentration of half-maximal effect; % is set by controls: 0 for no effect and ±100 for the full control effect
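Read-out is firefly luciferase luminescence from an integrated reporter in P. falciparum, so falling signal marks reduced parasite growth. Infected erythrocytes were at 2% hematocrit and 0.1% parasitemia (final) in Albumax-supplemented RPMI 1640.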
Numbers without * were called inactive. Unless noted, calls come from the whole dose curve; as a rule, active = well fitted inhibition curve with a large enough effect; inconclusive = small, poorly fitted or top-dose-only effect, or another doubt; inactive = no such curve, though single readings can be large or run the other way.

COC(=O)CNC(c1ccccc1)c1cc(Br)ccc1NS(=O)(=O)c1ccccc1 (centres undefined) was read as Shiga inhibitor -11.0, HCMV inh -13.8, Cycloheximide cs -0.4, Pf growth 96h 3.6% and Pf growth 48h 14.7µM*.
`CC(=O)c1cnc2sccn2c1=O` gave Shiga inhibitor 8.9, HCMV inh 41.4, Cycloheximide cs -4.1, Pf growth 96h 7.1% and Pf growth 48h 286.2%.
CCCCCCCCS(=O)c1sc2nc(C)cc(C)c2c1N (centres undefined) was read as Shiga inhibitor -9.7, HCMV inh -9.8, Cycloheximide cs 6.3 and Pf growth 96h inconclusive.
For Clc1ccc(-c2noc(CN3CCCC3)n2)cc1 the results were Shiga inhibitor 64.6*, HCMV inh 0.8, Cycloheximide cs 37.5*, Pf growth 96h inconclusive and Pf growth 48h 152.3%.
`COc1ccc(OC)c(CNC(=O)c2ccc3nc(C(C)C)oc3c2)c1` gave HCMV inh 14.1.
CCCOc1ccc(-c2csc(NC(=O)CN3C(=O)CCC3=O)n2)cc1 was read as Shiga inhibitor 21.9, HCMV inh 5.7, Cycloheximide cs 3.0, Pf growth 96h 31.1% and Pf growth 48h 32.5%.
For COc1cccc(OC)c1C(=O)Oc1ccc2c(c1)O/C(=C\c1ccncc1)C2=O the results were Shiga inhibitor -6.3, HCMV inh -75.1*, Cycloheximide cs -1.6, Pf growth 96h -69.6% and Pf growth 48h inconclusive.
`CCc1nc2ccc(C(=O)N(C)Cc3ccco3)cn2c1N(CC)Cc1cccc(Br)c1` gave HCMV inh -12.7.
Screening CC(=O)CC(=O)Nc1ccc2ccccc2c1 returned Shiga inhibitor 32.9, HCMV inh 0.1, Cycloheximide cs 24.2, Pf growth 96h 111.2% and Pf growth 48h 63.6%.
Cc1ccc(NC(=O)Cn2cc(S(=O)(=O)N3CCCC3)c(S(=O)(=O)N3CCCC3)c2)c(C)c1 was read as HCMV inh -15.1.
Screening O=C(CCCOc1ccccc1)N1CCN(S(=O)(=O)c2cccs2)CC1 returned Shiga inhibitor 41.9, HCMV inh 47.2, Cycloheximide cs 8.2 and Pf growth 96h -22.9%.
CCCCN1C(=O)C(CC(=O)NC2CCCC2)CC(C(=O)N2CCCCCC2)=C1C (centres undefined) was read as HCMV inh 5.4.
`CCOc1ccc(C(C(=O)NC2CCCC2)N(Cc2ccccc2)C(=O)c2nsc(Cl)c2Cl)cc1` (centres undefined) gave Shiga inhibitor 10.5, HCMV inh 5.9, Cycloheximide cs 14.7*, Pf growth 96h inconclusive and Pf growth 48h 13.1µM*.
Cn1c(=N)n(CC(=O)c2cccs2)c2ccccc21 was read as Shiga inhibitor 149.5*, HCMV inh 141.9, Cycloheximide cs 55.9*, Pf growth 96h inactive and Pf growth 48h 200.0%.
`CCOC(=O)C1CCN(C(=O)CCCOc2ccccc2)CC1` gave Shiga inhibitor 63.8*, HCMV inh -14.2, Cycloheximide cs 36.2* and Pf growth 48h 123.2%.
`N#Cc1c(C(F)(F)F)cc(Cc2ccccc2)nc1SCC(=O)NCC(=O)O` gave HCMV inh 16.4.
Screening CCOC(=O)c1sc2ncn(CC(=O)Nc3ccc(C)cc3Br)c(=O)c2c1C returned HCMV inh -9.2.
`CNC(=O)c1nc(C)c(C2(C)CC(c3ccccc3)=NO2)s1` (centres undefined) gave Shiga inhibitor -5.6, HCMV inh -30.1, Cycloheximide cs 3.2, Pf growth 96h 39.8% and Pf growth 48h 19.4%.
`O=C(Cc1cccc2ccccc12)NCC(=O)Nc1ccccc1F` gave Shiga inhibitor 9.5, HCMV inh 40.3, Cycloheximide cs -2.1, Pf growth 96h 42.3% and Pf growth 48h -9.0%.
Screening O=C1NC(=O)/C(=C\c2ccc(OCc3cccc(C(=O)O)c3)c(Cl)c2)N1 returned Shiga inhibitor 161.4*, HCMV inh 82.9, Cycloheximide cs 80.6*, Pf growth 96h -28.9% and Pf growth 48h 193.5%.
O=C(c1ccco1)N(CCC(c1ccccc1)c1ccco1)Cc1ccc(F)cc1 (centres undefined) was read as Shiga inhibitor 20.2, HCMV inh 20.2, Cycloheximide cs 21.9*, Pf growth 96h inconclusive and Pf growth 48h inconclusive.
Cc1ccc(C(=O)Nc2sc3c(c2C#N)CCCCC3)cc1C was read as Shiga inhibitor 43.1*, HCMV inh 42.0, Cycloheximide cs 23.6*, Pf growth 96h inactive and Pf growth 48h 377.8%.
`COc1ccc2[nH]c3c(C)c4ccncc4c(C)c3c2c1` gave Shiga inhibitor 8.2, HCMV inh -76.9*, Cycloheximide cs 1.5, Pf growth 96h 0.37µM* and Pf growth 48h 0.37µM*.
`COc1ccc(OC)c(CN(CC(C)C)S(=O)(=O)c2ccccc2Br)c1` gave HCMV inh -34.8.
`O=C(O)[C@@H](O)[C@@H](O)[C@H](O)[C@H](O)CO` gave Pf growth 96h 8.49µM* and Pf growth 48h 6.01µM*.
O=C(Oc1ccccc1)N1CCN(C(=O)c2ccco2)CC1 was read as Shiga inhibitor 13.8, HCMV inh -27.0, Cycloheximide cs 13.9, Pf growth 96h 31.4% and Pf growth 48h 15.8%.
For Fc1cccc(Nc2ncnc3sccc23)c1 the results were Shiga inhibitor 26.6, HCMV inh -17.8, Cycloheximide cs 9.8*, Pf growth 96h 57.0% and Pf growth 48h 43.9%.
Cc1cc(C)c(C(O)c2ncc(-c3ccccc3F)[nH]2)c(C)c1 (centres undefined) was read as HCMV inh 22.8.
Screening OC(CNC1CCCC1)COc1c(F)cc(Br)cc1F (centres undefined) returned Shiga inhibitor -1.5, HCMV inh -12.8, Cycloheximide cs -2.8 and Pf growth 96h -16.1%.
For COc1cc2c(=O)n(Cc3ccco3)c(=O)n(CC(=O)Nc3ccc(F)cc3)c2cc1OC the results were HCMV inh 11.6.
`O=C1c2cnc3nc(SCc4cccc(Cl)c4)nn3c2CC2c3ccccc3CCN12` (centres undefined) gave Shiga inhibitor 14.9, HCMV inh -25.1, Cycloheximide cs 1.9, Pf growth 96h 72.4% and Pf growth 48h inconclusive.
`CCc1ccc(S(=O)(=O)Nc2cc(SCC(=O)O)c(O)c3ccccc23)cc1` gave Shiga inhibitor 29.7*, HCMV inh 63.4, Cycloheximide cs 8.8, Pf growth 96h inconclusive and Pf growth 48h 7.38µM*.
Screening O=C(NC(=S)NCC1CCCO1)c1ccco1 (centres undefined) returned Shiga inhibitor 15.6, HCMV inh 0.7, Cycloheximide cs 15.9, Pf growth 96h 6.9% and Pf growth 48h -8.5%.
For Cc1ccc(C(=O)/C=C/c2cc(C#N)n(C)c2C)cc1 the results were Shiga inhibitor 80.0*, HCMV inh -85.0*, Cycloheximide cs 35.4*, Pf growth 96h -5.0% and Pf growth 48h -21.9%.
